Source: ChEMBL document CHEMBL1157539, “Thousands of chemical starting points for antimalarial lead identification” (Nature, 2010)

Columns and labels:
Type in all cases: functional
Plasmodium falciparum [1] = assay: GSK_TCMDC: Inhibition of Plasmodium falciparum 3D7 in whole red blood cells, using parasite LDH activity as an index of growth. Test compounds present at 2uM
Plasmodium falciparum [2] = assay: GSK_TCMDC: Inhibition of Plasmodium falciparum Dd2 in whole red blood cells, using parasite LDH activity as an index of growth. Test compounds present at 2uM
HepG2 = assay: GSK_TCMDC: Percent inhibition of human HepG2 cell line. Test compounds present at 10uM.

Row | Compound | Inhibition (Plasmodium falciparum [1]) | Inhibition (Plasmodium falciparum [2]) | Inhibition (HepG2)
1 | Cc1ccccc1C1CCN(C2CCC(NC(=O)/C=C/c3ccc(OC(F)(F)F)cc3)CC2)CC1 (stereo not given) | 100% | 67% | 96%
2 | CN(C1CCC(NC(=O)/C=C/c2ccccc2)CC1)C1CC2(CCN(C(=O)OC(C)(C)C)CC2)c2ccccc21 (stereo not given) | 95% | 95% | 16%
3 | Nc1ccnc(N2CCC(CCOc3ccnc4cc(Cl)ccc34)CC2)c1.O=C(O)C(F)(F)F | 100% | 99% | 34%
4 | CC(C)(C)CCN1CCC(NC(=O)c2ccc(-c3cccc(C(F)(F)F)c3)s2)CC1.O=C(O)C(F)(F)F | 93% | 88% | 95%
5 | CCOc1cc(O)c(-c2nc(N)ncc2-c2ccc3c(c2)OCCO3)cc1CC | 99% | 68% | 0%
6 | COc1c(C2CCN(CCN3CCC(NC(=O)c4ccc(-c5ccc(C(F)(F)F)cc5)cc4)CC3)CC2)ccc2c1CCCC2 | 82% | 35% | 42%
7 | Cc1cccc2nc(-c3cccc(-c4ccc(NC(=O)COC(C)C)cc4)c3)[nH]c12 | 82% | 11% | 0%
8 | Br.CCOc1ccc(CCCON2C(=N)N=C(N)NC2(C)C)cc1 | 93% | 93% | 65%
9 | CCc1ccc(CN2CCC(CNC(=O)c3cc(-c4ccccc4F)cs3)C2)cc1.O=C(O)C(F)(F)F (stereo not given) | 100% | 3% | 29%
10 | C=CCC(C(=O)Nc1ccnc2ccc(OC)cc12)C1CCN(CCCCCCC)CC1 (stereo not given) | 86% | 84% | 20%
